ChEMBL document CHEMBL4513216, “Probing the Open Global Health Chemical Diversity Library for Multistage-Active Starting Points for Next-Generation Antimalarials” (ACS Infect Dis, 2020)
The whole screen tested about 69,000 compounds, of which about 8,600 (12%) showed an effect of 50% or more. Only a selection was taken, and strong results are over-represented in it overall.

test system: Plasmodium berghei; assay: Screen against P. berghei liver stage (PbLuc), transformed with Luciferase, at 10uM; type: functional, HepG2; settings: tested at 10 uM

Row | Compound | INHIBITION [%]
1 | Cc1ccc(N2CCCc3sc(C(=O)NCC4CCCO4)nc32)nn1 (stereo unspecified) | 15.4
2 | CC(C)NC(=O)C1c2c(ncn2C(C)C)CCN1Cc1ccccc1 (stereo unspecified) | 8.67
3 | O=C(CCn1c(C(F)(F)F)cc2cccnc21)NC1CCCC1 | 8.72
4 | CN1CC2(CCN(Cc3ncc[nH]3)CC2)CC1=O | 53.7
5 | O=c1[nH]nc(C2CC2)n1-c1cccc(Cl)c1 | -21.7
6 | Cc1cc(Br)ccc1CNC(=O)C1(O)CCSCC1 | 19.1
7 | COc1ccc(CN2CC(O)CN(C(=O)CC(C)C)CC2=O)cc1 (stereo unspecified) | 19.2
8 | CC(C)N(CC(=O)O)Cc1cccc(Br)c1 | 13.2
9 | O=C(COCC1CC1)Nc1ncn(CC(=O)N2CCCCCC2)n1 | -32.4
10 | Cc1ccc(CS(=O)(=O)N2CC[C@H]3[C@H]2CC(=O)N3C)cc1 | 15.4
11 | COc1cccc(CN2C[C@@H]3COC[C@]3(COc3cccnc3)C2)c1 | 67.2
12 | Cn1cccc1C(=O)N1CC[C@H]2[C@@H]1CCC(=O)N2CC1CC1 | 54.1
13 | Cc1cccc(CN2C(=O)CO[C@@H]3CN(C4CCOCC4)C[C@H]32)c1 | -18.2
14 | c1cncc(-n2cnnc2CCCN2CCOCC2)c1 | 3.69
15 | c1ccc(CN2Cc3[nH]nc(COc4cccnc4)c3C2)nc1 | 25.8
16 | Cc1ccc(CNc2ccccc2-n2ccc(C)n2)nc1 | 40.5
17 | CC(=O)Nc1ccc2c(c1)C1(CCOCC1)C(=O)N2c1ccsc1 | 58.7
18 | NCC(=O)N1CCCCC1c1ccc(F)cc1 (stereo unspecified) | 74

Row | Compound | INHIBITION [%]
19 | O=C(CCNCc1cc(O)c2cc(F)ccc2n1)N1CCCC1 | 30.4
20 | O=C1NCCN1CCNCC1(O)CCCN(CCC2CCCCC2)C1=O (stereo unspecified) | -48.7
21 | CC(C)NC(=O)CC1CC2(CCN(CC3CC3)CC2)Oc2ccccc21 (stereo unspecified) | -2.35
22 | Cc1cc(C)n(CC2CCCN2C(=O)c2nccc3ccccc23)n1 (stereo unspecified) | -144
23 | CCOc1ccnc(N2CCN(C(=O)c3cnc[nH]3)CC2)n1 | 31.8
24 | CN(Cc1cccc(F)c1)C(=O)CN1CCOC(Cn2cncn2)C1 (stereo unspecified) | 37.9
25 | O=C(NCCn1nc(-n2cncn2)ccc1=O)c1ccc(F)cc1F | 7.77
26 | C1=C(c2c[nH]c3ncccc23)CCN(Cc2nnc(C3CC3)o2)C1 | 71.4
27 | Cc1nc(CN2CCO[C@H]3[C@@H](OCc4ccccn4)CC[C@@H]32)cs1 | 40.4
28 | COc1cccc(CC2(C(=O)O)CCN(c3ccc(Cl)cn3)CC2)c1 | 30.8
29 | Cc1cccc(CN2CCOCC3(CCN(C4CCOCC4)C3)C2)n1 (stereo unspecified) | -34.9
30 | Cc1cc(-c2nnn(CCNS(C)(=O)=O)n2)ccc1F | 31.8
31 | Cn1nnc2cc(C(=O)N3CCC(Nc4cccnn4)CC3)ccc21 | 10
32 | c1csc(CN2CCOCC3(CCN(C4CCOCC4)C3)C2)c1 (stereo unspecified) | 11.6
33 | CN(C)CC1CN(Cc2nnc(C(C)(C)C)o2)CCO1 (stereo unspecified) | -104
34 | CCn1cnnc1C1CCN(C(=O)c2ccc3cc[nH]c3c2)CC1 | 30.8
35 | CCOc1ccccc1CNCC1CCN(CC(C)O)CC1 (stereo unspecified) | 28.7
36 | O=C(c1ccncc1)N1CCc2ncnc(C3CC3)c2CC1 | 27.6
